Several values for one entry are separate records, joined by “and”; a condition that tells them apart may be missing. Identical values can stand only once. Activity calls are given as the source filed them. The calls were made as follows: active = hit-call score of the fitted dose curve at least 0.9, where 1 is the maximum; inactive = score below 0.9.

Read-out in the test: Vascular cell adhesion molecule 1 (VCAM1), VCAM1 (gene 7412)
Briefly: BSK_MyoF_VCAM1: BioMAP Diversity Plus: MyoF Assay for Vascular cell adhesion molecule 1 (VCAM1) Biomarker Activity (AID 2284231). The conditions noted are these: primary human lung fibroblasts. Put shortly: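 ELISA read-out of VCAM-1 on human lung fibroblasts 24 h after chemical treatment, with positive-direction curve fitting relative to DMSO controls. Parallel cultures were stained with sulforhodamine B for total protein to flag overt cytotoxicity.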
Take `CC(C)c1ccc(CO)cc1`: the outcome was inactive.

For the compound `CC1(C)Cc2cccc(O)c2O1`, the outcome was inactive.

As for `BrCCBr`, the result was inactive.

With `Nc1cccc2ccccc12`, the outcome was inactive.

`O=[N+]([O-])c1ccc2c3c(cccc13)CC2`: the outcome was inactive.

With `O=C(O)CCC(F)(C(F)(F)F)C(F)(F)F`, the outcome was inactive.

For the compound `COP(=S)(OC)Oc1c(Cl)cc(C)cc1Cl`, the result was inactive.

`CC(=O)C(Cl)C(=O)N(C)C` (stereo unspecified): the result was inactive.

On to `Oc1ccc(-c2ccccc2)cc1`, for which the outcome was inactive.

In the case of `OCc1ccco1`, the outcome was inactive.

By AC50 is commonly meant the concentration giving half of the maximal activity seen. Take `CCNc1nc(NC(C)(C)C)nc(SC)n1`: the AC50 is 20 µM (active).

In the case of `O=C(O)C(F)(F)C(F)(F)C(F)(F)C(F)(F)C(F)(F)C(F)(F)C(F)(F)C(F)(F)C(F)(F)C(F)(F)F`, the AC50 is 4.85 µM (active) and 4.92 µM (active).

For the compound `O=C(OC1CCCCC1)c1ccccc1C(=O)OC1CCCCC1`, the AC50 is 20.9 µM (active).

With `CCOP(=S)(OCC)Oc1ccc(S(C)=O)cc1` (stereo unspecified), the outcome was inactive.

On to `CCOP(=S)(OCC)SCCS(=O)(=O)CC`, for which the outcome was inactive.

As to `COC[C@H](C)N(C(=O)CCl)c1c(C)csc1C`, the result was inactive.

For `CCOC(=O)/C=C(C)/C=C/C[C@@H](C)CCCC(C)C`, the AC50 was 29.2 µM (active).

Turning to `C(=NC1CCCCC1)=NC1CCCCC1`, the AC50 is 11.8 µM (active).

`Oc1c(I)cc(I)cc1I`: the AC50 was 8.17 µM (active).

On to `Nc1ncc([N+](=O)[O-])s1`, for which the outcome was inactive.

As to `O=S(=O)(c1ccc(Cl)cc1)c1ccc(Cl)cc1`, the result was inactive.

(Values after PubChem BioAssay (EPA / NIEHS).)
